Source: PubChem BioAssay AID602250 (The Scripps Research Institute Molecular Screening Center, 2012)
About 2,200 (0.61%) of roughly 360,000 compounds were called active. The list comes from a sample in which actives are over-represented; it also holds similar structures and randomly drawn compounds. Unmarked numbers belong to inactive results.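 How the source made its calls: active means inhibition above a per-plate cutoff, the plate's mean sample inhibition plus 3 SD (cut at about 24% in these data); inactive means the rest.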

Test: calcium signal blockers in parental CHO-K1 cells – cell-based, Fluo-8 calcium fluorescence, full deck, 1536-well, counter-screen for M1 antagonist project, primary screen (AID 602250);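 further: 0% = DMSO plus EC80 ATP and 100% = DMSO alone without ATP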
Conditions: ATP-induced calcium, Fluo-8 fluorescence, at 3 µM, hits give high values

| SMILES | inhibition |
| --- | --- |
| COc1cc(C(=O)NCc2ccc3c(c2)cc(C)n3C)cc(OC)c1OC | 19.1% |
| O=C(c1ccc(N2CCCC2=O)cc1)N1CCN(c2ccc(C(F)(F)F)cc2[N+](=O)[O-])CC1 | 44% (active) |
| Oc1cc2c(cc1O)CN(C(=S)NCCc1ccc(Cl)cc1)CCC2 | 1.38% |
| O=C(CC1Sc2ccccc2NC1=O)NNc1ccc(Cl)c(Cl)c1 (stereo not given) | -13.4% |
| Cc1ccc(OS(=O)(=O)c2ccc(-c3csc(C)n3)s2)c(C)c1 | -12% |
| CCCCCCN1C[C@@H](O)[C@H](n2cc(COC(=O)c3ccccc3)nn2)C[C@@H]1c1ccc(Cl)cc1 | 0.85% |
| CCOC(=O)c1c(NC(=O)C2CC=CCC2C(=O)O)sc(C)c1CC (stereo not given) | -0.11% |
| CN(C)S(=O)(=O)c1ccc(C(=O)NCCN=C2NS(=O)(=O)c3ccccc32)cc1 | -3.13% |
| COCCNC(=O)/C(C#N)=C/c1cccc(OCc2ccccc2)c1 | -9.6% |
| O=C(CSc1nnnn1-c1ccc2c(c1)CCC2)Nc1ccc2c(c1)OCCO2 | 16.9% |
| CCCC(=O)N1CCC1(C)C(=O)Nc1ccc(-n2cncn2)cc1 (stereo not given) | -6.21% |
| O=C(Nc1ccccc1)c1ccc2nsnc2c1 | 29.9% (active) |
| CCn1c(CNC(=O)c2cc(OC)c(OC)c(OC)c2)cc2cc(C)ccc21 | 36.1% (active) |
| CCCCCCCCn1c2c(c(=N)c3c1CCC3)CCCC2 | 32.5% (active) |
| CC1(C(=O)O)CCC(C(=O)Nc2ccc(Cl)c(Cl)c2)C1(C)C (stereo not given) | -12.5% |
| C=CCSc1nsc(NC(=O)Nc2cccc(C(C)=O)c2)n1 | 24.7% (active) |
| CCC(=O)N1CCc2cc(S(=O)(=O)CCC(=O)N3CCN(c4ccccc4F)CC3)ccc21 | -5.31% |
| CCN(CC(=O)NC(C)C)C(=O)CCNC(=O)c1ccc(Cl)cc1 | -14.6% |
| COc1ccc(COCCN2CCN(S(=O)(=O)c3ccccc3)CCC2=O)cc1 | -8.23% |
| Cc1ccc(-n2nc3c(=O)n(C(C)C(=O)NCc4ccc5c(c4)OCO5)nc(C)c3c2C)cc1 (stereo not given) | -17.4% |
| CCSc1nc(C)c(CCOc2cccc(C)c2)c(=O)[nH]1 | 11.1% |
| COc1cc2ccc(C(C)=O)c(O)c2cc1OC | -2.14% |
| O=C(NNc1nc(N2CCCC2)nc(N2CCCC2)n1)c1ccccc1 | -8.06% |

| SMILES | inhibition |
| --- | --- |
| O=C1OC(c2ccc(Cl)cc2)=N/C1=C\c1cccnc1 | 32.7% (active) |
| CN(CCO)Cc1csc2ccc(Br)cc12 | -7.65% |
| COc1ccccc1C(=O)NC(CCSC)C(=O)N1CCN(C/C=C/c2ccccc2)CC1 (stereo not given) | -0.28% |
| O=C(O)CCn1c(SCc2cc(=O)n3ccccc3n2)nc2ccsc2c1=O | -10.2% |
| Cc1scc(C(=O)NNC(=S)NCc2ccccc2)c1C | -15.3% |
| COc1cc(CNc2ncn[nH]2)ccc1OCc1ccccc1C | -1.69% |
| CCCS(=O)(=O)NC(=O)C1(C)CCCN(C(=O)c2cccs2)C1 (stereo not given) | -9.34% |
| CS(=O)(=O)N1CCc2cc(C(=O)Nc3ccccc3Br)ccc21 | 25.4% (active) |
| Cc1ccc(S(=O)(=O)c2c[nH]c3ccc(Cl)cc3c2=O)cc1 | 0.53% |
| Cc1cc(NC(=O)CCS(=O)(=O)c2ccc(F)cc2)no1 | -0.17% |
| Cc1cccc(CSc2nnc(C)c(=O)n2N)c1 | -7.07% |
| Cc1ccccc1Cn1nc(C)c(NC(=O)C(F)(F)F)c1C | -5.32% |
| C#CCNC(=O)C[C@@H]1C[C@@]2(C(=O)OCC)CCCC=C2N(Cc2ccco2)C1=O | -0.85% |
| CN(Cc1nc(-c2cnccn2)no1)Cc1n[nH]c2c1CCCCC2 | -7.73% |
| COc1ccc(N2CCN(C(=S)Nc3ccc(S(N)(=O)=O)cc3)CC2)cc1 | -21.9% |
| Cc1ccc(S(=O)(=O)N2C[C@]3(O)C[C@@H]4C(=O)N(c5ccccc5)C(=O)[C@@H]4C[C@]3(OC(=O)NC3CC3)C2)cc1 | -3.35% |
| Cc1csc(NC(=O)C2CCCN2C(=O)OCC(C)C)n1 (stereo not given) | 17% |
| COc1cc(C(=O)NCCOC(=O)c2cccc(N(C)C)c2)cc(OC)c1OC | -4.91% |
| CCNC(=S)NNC(=O)C1CCN(Cc2ccccc2)CC1 | -12.2% |
| Cc1c(NC(=O)CSCc2ccccc2)cccc1C(=O)O | -4.2% |
| O=C(N/N=C/c1ccc(OC(=O)c2ccccc2Cl)cc1)c1ccc(O)cc1 | 24.1% (active) |
| CCCN(C(=O)CSc1nnnn1C)c1c(N)n(Cc2ccccc2)c(=O)[nH]c1=O | 4.6% |
| CCOc1ccc2[nH]c(=O)c(CN(CCCO)C(C)=O)cc2c1 | 7.13% |

| SMILES | inhibition |
| --- | --- |
| Cc1ccc2nc(NC(=O)CSc3nc(=O)n(CCCN(C)C)c4c3CCC4)sc2c1 | -19.7% |
| CCSc1nsc(NC(=O)Nc2cccc(C(C)=O)c2)n1 | 30.8% (active) |
| O=C(Nc1ccc2c(c1)OCCO2)C1c2ccccc2OCC(=O)N1Cc1ccccn1 (stereo not given) | -12.5% |
| CCS(=O)(=O)c1ccc(C(=O)NC)c(Cl)c1Cl | -11.1% |
| CCc1cc(C(c2ccccc2OC)N2CCOCC2)c(NC(=O)c2ccccc2)s1 (stereo not given) | 24.8% (active) |
| N#Cc1cc([N+](=O)[O-])ccc1NCC1CCCO1 (stereo not given) | -8.37% |
| C#Cc1ccc([C@@H]2C=C(C(=O)O)O[C@H](OCCCCO)C2)cc1 | -9.51% |
| O=c1[nH]cccc1-c1nc2ccccc2n1Cc1ccc(Cl)cc1 | 6.91% |
| N/C(=N\OC(=O)Cc1ccccc1[N+](=O)[O-])c1ccc(Br)cc1 | -3.46% |
| CCN1CCN(C2CCCCC2NS(=O)(=O)c2ccc(Cl)cc2)CC1 (stereo not given) | -7.77% |
| Cc1cccn2c(=O)c3cc(C#N)c(=NC(=O)c4cccnc4)n(CC4CCCO4)c3nc12 (stereo not given) | 20.6% |
| O=C(Nc1cccc(Cl)c1)OCc1ccccn1 | 25.6% (active) |
| O=C(NCCN1CCOCC1)[C@H](Cc1ccccc1)N1C(=O)c2ccccc2C1=O | -4.92% |
| CN(C)S(=O)(=O)c1cccc(NC(=O)COC(=O)C2(c3ccccc3F)CCCC2)c1 | 0.69% |
| CCC(C)(C)NC(=O)C(c1ccc(O)cc1)N(C(=O)Cn1nnc2ccccc21)c1ccc(NC(C)=O)cc1 (stereo not given) | -17.9% |
| O=C(Nc1nnc(C2CC2)s1)c1ccccn1 | -5.35% |
| COc1ccc(-c2nc(SCC(=O)N3CCOCC3)n[nH]2)cc1 | -11.8% |
| COc1ccc(CCNc2ncnc3nc[nH]c23)cc1OC | 10.8% |
| Cc1nn(-c2ccc(F)cc2)c(Cl)c1/C=C(/CCC(=O)O)c1nc2ccccc2s1 | -3.61% |
| CCc1nnc(NC(=O)CSc2nc(SC)ns2)s1 | -15.7% |
| Cc1ccc(NC(=O)CN(C)CC(=O)Nc2cccc(F)c2)cc1[N+](=O)[O-] | 26.1% (active) |
| Cc1ccc([C@H]2N[C@]3(CCCN(CC4CCCCC4)C3=O)[C@H]3C(=O)N(Cc4ccccc4)C(=O)[C@@H]23)cc1 | -0.53% |
| COc1cc(Cl)ccc1OCc1cc(C(=O)N2CC[C@@H]3CCCC[C@H]3C2)no1 | 30.9% (active) |

| SMILES | inhibition |
| --- | --- |
| O=C(C1CCN(S(=O)(=O)c2cccs2)CC1)N1CCCCCC1 | -13.2% |
| Cn1c(SCC(=O)N2CCCCC2)nc2c(c1=O)SCC2 | 8.86% |
| Cc1ccc(S(=O)(=O)N2CCC(=O)N([C@H](COCc3ccccc3)Cc3ccccc3)CC2)cc1 | -5.28% |
| Cc1ccc(S(=O)(=O)N2CCN(C(=O)c3cccs3)CC2)cc1 | -9.88% |
| O=C(N[C@H]1C/C=C\C(c2ccc(F)cc2)N(Cc2ccccc2)C(=O)C1)OCC1c2ccccc2-c2ccccc21 (stereo not given in full) | -13% |
| Nc1nnc(SCC(=O)Nc2ccc3nc(SCC(=O)Nc4ccccc4)sc3c2)s1 | 30% (active) |
| O=C(COc1ncnc2c(Cl)cc(Cl)cc12)N1CCN(S(=O)(=O)c2ccccc2)CC1 | -14% |
| CC(C)(C)OC(=O)C[C@@H]1C/C=C\C[C@@H](CC(=O)NCCO)C(=O)N[C@H](Cc2c[nH]c3ccccc23)COC1=O | -11.8% |
| O=C(Nc1ccc(OCCO)cc1)c1csc([C@H]2C[C@H](O)[C@@H](CO)O2)n1 | 25.4% (active) |
| Cc1ccccc1C1=NC(C(F)(F)F)(C(F)(F)F)c2c(n(-c3ccc(F)cc3)c(=O)[nH]c2=O)N1 | -9.81% |
| Cc1cc(-c2nnc(SCC(=O)Nc3ccc(S(N)(=O)=O)cc3)n2N)n[nH]1 | -13.8% |
| O=C1NNC(c2ccccc2)=N/C1=C\c1ccc(Cl)cc1 | 3.07% |
| CC(NC(=S)Nc1ccc(S(N)(=O)=O)cc1)c1ccc2c(c1)OCO2 (stereo not given) | 9.71% |
| CSc1nsc(NC(=O)Nc2ccccc2)n1 | 28.2% (active) |
| FC(F)(F)COc1nc(N2CCCCC2)nc(N2CCNCC2)n1 | -9.46% |
| CC(NC(=S)Nc1ccccc1)C1COc2ccccc2O1 (stereo not given) | 4.65% |
| O=C(c1ccc(F)cc1)N1CCC(n2nnc3ccccc32)CC1 | 5.53% |
| COc1ccc(S(=O)(=O)NC2(C(F)(F)F)N=C3SCCN3C2=O)cc1 (stereo not given) | 6.7% |
| Cc1c(Cl)cccc1NC(=O)NCc1ccc(C)n1C | 3.33% |
| Fc1ccccc1CCNc1nnnn1-c1ccccc1 | -1.72% |
| CCOc1ccc(C2NC(=S)NC3=C2CCc2ccccc23)cc1 (stereo not given) | 4.36% |
